Reference: PubChem BioAssay (EPA / NIEHS)
Values joined by “and” are separate entries in the source; they are usually repeats but may differ in a detail not shown here. Identical values can stand only once. Some structures have more than one record in an assay (separate samples or runs), and their calls can disagree. Active and inactive are the calls of the source. The calls were made as follows: active = hit-call score of the fitted dose curve at least 0.9, where 1 is the maximum; inactive = score below 0.9.

How the values were obtained:
[1] = ATG_E_Box_CIS: Attagene CIS-FACTORIAL HepG2 Assay for human Enhancer Box (E-box) (AID 2282936); conditions: HepG2 E-box cis-reporter transcription, actives raise or lower the signal
In short: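 Cells: HepG2 (human liver), transient MRTU transfection. Exposure 24 h. RNA → oligo(dT) RT → PCR → 6-FAM label → HpaI → CE. Activity fitted both directions relative to DMSO.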

[2] = ATG_EGR_CIS: Attagene CIS-FACTORIAL HepG2 Assay for human Early Growth Response 1 (EGR1) (AID 2282938); conditions: HepG2 Attagene CIS-FACTORIAL EGR reporter mRNA; actives raise or lower the signal
In short: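 Endpoint derived by bidirectional fitting versus DMSO vehicle. Method: cis-promoter reporter units transfected into HepG2, 24 h dosing, RNA isolation, RT-PCR with 6-FAM primer extension and HpaI digestion, then capillary electrophoresis fluorescence detection.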

[3] = ATG_M_19_CIS: Attagene CIS-FACTORIAL HepG2 Assay for M19 Transcription Factor (Internal Marker) (AID 2282939); conditions: HepG2 Attagene CIS-FACTORIAL M19 internal marker reporter; actives raise or lower the signal
In short: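 In this multiplexed cell assay, transiently transfected HepG2 reporter units report endogenous transcription-factor activity; after 24 hours of treatment, labelled reporter cDNA fragments are quantified by capillary electrophoresis and fitted bidirectionally against DMSO.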

[4] = ATG_ERE_CIS: Attagene CIS-FACTORIAL HepG2 Assay for Estrogen Response Element (ERE) (AID 2282940); conditions: HepG2 ERE cis-reporter, Attagene RNA transcript; actives raise or lower the signal
In short: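 Measuring endogenous transcription factor output, the assay doses transfected HepG2 cells for 24 hours and quantifies reporter transcripts by fluorescent RT-PCR and capillary electrophoresis, with DMSO as baseline.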

[5] = ATG_Ets_CIS: Attagene CIS-FACTORIAL HepG2 Assay for human Erythroblast Transformation Specific (ETS) (AID 2282941); conditions: HepG2 ETS cis-reporter transcription, actives raise or lower the signal
In short: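 After transient cis-reporter transfection, HepG2 cells receive test chemical for 24 h. Reporter mRNA levels, measured by RT-PCR and capillary electrophoresis fluorescence, are analysed bidirectionally relative to the DMSO baseline.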

[6] = target: Hepatocyte nuclear factor 3-beta (Homo sapiens) (UniProt Q9Y261); experiment: ATG_FoxA2_CIS: Attagene CIS-FACTORIAL HepG2 Assay for human Forkhead box A2 (FOXA2) (AID 2282942); conditions: HepG2 cis-reporter transcription factor activity, 24 h; actives raise or lower the signal
Sequence of Hepatocyte nuclear factor 3-beta (Homo sapiens) (Q9Y261 whole entry, looked up): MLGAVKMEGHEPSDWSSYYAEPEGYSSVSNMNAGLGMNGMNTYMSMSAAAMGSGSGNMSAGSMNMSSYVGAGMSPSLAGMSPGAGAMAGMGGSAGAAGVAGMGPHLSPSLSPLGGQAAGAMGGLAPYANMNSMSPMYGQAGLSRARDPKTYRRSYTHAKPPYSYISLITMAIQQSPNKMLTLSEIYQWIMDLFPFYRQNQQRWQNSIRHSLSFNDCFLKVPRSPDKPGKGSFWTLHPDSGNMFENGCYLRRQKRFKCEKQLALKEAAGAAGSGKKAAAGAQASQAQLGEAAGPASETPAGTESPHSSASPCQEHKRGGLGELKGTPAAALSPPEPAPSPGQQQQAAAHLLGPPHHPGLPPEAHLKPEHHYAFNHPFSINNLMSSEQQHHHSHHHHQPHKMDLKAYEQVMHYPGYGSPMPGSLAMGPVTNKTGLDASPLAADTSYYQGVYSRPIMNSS
In short: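 Measured: reporter mRNA induction or loss in HepG2 transiently carrying multiple cis-regulated reporter units, 24 h after dosing. Quantified by RT-PCR plus capillary electrophoresis, normalised to DMSO.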

[7] = ATG_FoxO_CIS: Attagene CIS-FACTORIAL HepG2 Assay for human Forkhead box O (FoxO) (AID 2282943); conditions: HepG2 Attagene cis-reporter, FoxO element, mRNA; actives raise or lower the signal
In short: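 HepG2, transient MRTU transfection (cis element, endogenous TFs). Dose 24 h. TriZol RNA → oligo(dT) RT → PCR → 6-FAM primer extension → HpaI cut → CE. Gain/loss vs DMSO.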

[8] = ATG_GATA_CIS: Attagene CIS-FACTORIAL HepG2 Assay for human GATA Binding Protein (AID 2282944); conditions: HepG2 GATA cis-element reporter, Attagene multiplex mRNA; actives raise or lower the signal
In short: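 Measures endogenous transcription factor-driven reporter mRNA in HepG2 cells transiently carrying cis-regulated constructs. 24 h dosing; RNA via oligo(dT) reverse transcription, PCR, HpaI digestion, capillary electrophoresis; fitted relative to DMSO.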

[9] = ATG_GLI_CIS: Attagene CIS-FACTORIAL HepG2 Assay for human Zinc Finger Protein GLI1 (AID 2282945); conditions: HepG2, Attagene cis-factorial reporter mRNA, GLI element; actives raise or lower the signal
In short: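 Bidirectional curve fits relative to DMSO, using reporter mRNA levels from RT-PCR plus capillary electrophoresis. Cells were HepG2 transiently carrying cis-regulated reporter constructs, harvested 24 h after dosing.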

[10] = ATG_GRE_CIS: Attagene CIS-FACTORIAL HepG2 Assay for human Glucocorticoid Response Elements (GRE) (AID 2282947); conditions: HepG2 GRE cis-reporter, Attagene multiplex mRNA; actives raise or lower the signal
In short: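 Transient MRTU transfection of human HepG2 liver cells; cis-regulated reporters report endogenous factors. 24 h dosing → RNA isolation → RT-PCR → 6-FAM primer extension → HpaI cut → CE fragment analysis. Bidirectional fit, DMSO negative control.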

[11] = ATG_ISRE_CIS: Attagene CIS-FACTORIAL HepG2 Assay for human Interferon Regulatory Factor 1 (IRF1) binding to an Interferon-Stimulated Response Element (ISRE) (AID 2282948); conditions: HepG2 ISRE cis-reporter (Attagene), mRNA transcription readout; actives raise or lower the signal
In short: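 Quantitation relies on labelled RT-PCR fragments separated by capillary electrophoresis. Human HepG2 cells bearing cis-promoter reporter constructs were treated 24 h; DMSO served as baseline for bidirectional fitting.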

[12] = ATG_M_32_CIS: Attagene CIS-FACTORIAL HepG2 Assay for M32 Transcription Factor (Internal Marker) (AID 2282949); conditions: HepG2 Attagene cis-factorial M32 reporter, mRNA; actives raise or lower the signal;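 also: background control marker of the multiplexed CIS panel rather than a real target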
In short: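 HepG2 cells transiently transfected with multiplexed cis-regulated reporter units, dosed 24 h. Reporter mRNA quantified by RT-PCR, 6-FAM labelling, HpaI digestion and capillary electrophoresis; bidirectional fit vs DMSO.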

[13] = ATG_M_06_CIS: Attagene CIS-FACTORIAL HepG2 Assay for M06 Transcription Factor (Internal Marker) (AID 2282950); conditions: HepG2 Attagene CIS-FACTORIAL M06 internal marker reporter; actives raise or lower the signal
In short: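 One of many multiplexed endpoints: HepG2 reporter mRNA after 24 h dosing, detected by RT-PCR and capillary electrophoresis fluorescence; gain or loss of signal analysed against DMSO.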

[14] = target: Hypoxia-inducible factor 1-alpha (Homo sapiens) (UniProt Q16665); experiment: ATG_HIF1a_CIS: Attagene CIS-FACTORIAL HepG2 Assay for human Hypoxia Inducible Factor 1 (HIF1A) (AID 2282951); conditions: HepG2 Attagene cis-factorial HIF1a reporter transcription; actives raise or lower the signal
Sequence of Hypoxia-inducible factor 1-alpha (Homo sapiens) (Q16665 whole entry, looked up): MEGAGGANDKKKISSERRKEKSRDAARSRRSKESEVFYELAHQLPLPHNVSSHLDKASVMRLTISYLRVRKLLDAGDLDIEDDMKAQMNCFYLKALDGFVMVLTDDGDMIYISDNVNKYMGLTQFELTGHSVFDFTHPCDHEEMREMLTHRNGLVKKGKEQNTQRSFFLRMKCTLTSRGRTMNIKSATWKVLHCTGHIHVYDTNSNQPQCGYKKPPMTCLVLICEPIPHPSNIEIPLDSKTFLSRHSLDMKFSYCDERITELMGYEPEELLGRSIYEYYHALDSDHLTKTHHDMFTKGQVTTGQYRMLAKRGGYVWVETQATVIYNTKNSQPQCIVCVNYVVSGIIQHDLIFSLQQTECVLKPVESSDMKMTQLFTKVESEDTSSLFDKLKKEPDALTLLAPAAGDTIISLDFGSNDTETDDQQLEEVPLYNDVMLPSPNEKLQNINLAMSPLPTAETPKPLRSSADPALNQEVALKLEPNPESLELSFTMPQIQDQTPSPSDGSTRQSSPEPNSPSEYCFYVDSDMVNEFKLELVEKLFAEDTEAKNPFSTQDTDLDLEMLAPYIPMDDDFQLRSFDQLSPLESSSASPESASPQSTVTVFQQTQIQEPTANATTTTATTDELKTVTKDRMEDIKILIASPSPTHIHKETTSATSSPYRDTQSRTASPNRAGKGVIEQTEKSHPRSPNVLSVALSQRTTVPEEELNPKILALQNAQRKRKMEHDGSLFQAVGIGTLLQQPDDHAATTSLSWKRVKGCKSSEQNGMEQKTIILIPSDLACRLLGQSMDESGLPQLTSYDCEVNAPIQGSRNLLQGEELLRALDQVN
In short: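 Dosed 24 h, transfected HepG2 cells yielded total RNA whose reporter transcripts were RT-PCR-amplified and sized by capillary electrophoresis using fluorescent labelling; DMSO defined baseline, with gain and loss of signal both fitted.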

[15] = target: Hepatocyte nuclear factor 6 (Homo sapiens) (UniProt Q9UBC0); experiment: ATG_HNF6_CIS: Attagene CIS-FACTORIAL HepG2 Assay for human Hepatocyte Nuclear Factor 6 (HNF6) (AID 2282952); conditions: HepG2 Attagene cis-factorial HNF6 reporter transcription; actives raise or lower the signal
Sequence of Hepatocyte nuclear factor 6 (Homo sapiens) (Q9UBC0 whole entry, looked up): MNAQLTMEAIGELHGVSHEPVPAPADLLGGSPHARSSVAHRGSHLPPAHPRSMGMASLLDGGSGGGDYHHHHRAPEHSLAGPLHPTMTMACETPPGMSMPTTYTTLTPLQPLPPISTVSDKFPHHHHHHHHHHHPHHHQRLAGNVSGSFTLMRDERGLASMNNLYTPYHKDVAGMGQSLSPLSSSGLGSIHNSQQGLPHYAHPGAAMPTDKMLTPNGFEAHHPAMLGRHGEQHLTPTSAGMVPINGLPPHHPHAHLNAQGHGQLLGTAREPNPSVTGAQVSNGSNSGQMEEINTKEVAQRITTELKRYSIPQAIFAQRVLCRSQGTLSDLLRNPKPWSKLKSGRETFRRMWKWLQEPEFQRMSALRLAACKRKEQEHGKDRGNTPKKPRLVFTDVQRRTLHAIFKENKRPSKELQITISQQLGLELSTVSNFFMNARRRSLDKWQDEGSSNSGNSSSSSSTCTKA
In short: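 HepG2 cells transiently transfected with cis-element-driven multiple reporter transcription units, dosed 24 h; reporter mRNA quantified by RT-PCR, FAM primer extension, HpaI digestion and capillary electrophoresis; bidirectional fit versus DMSO baseline.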

[16] = target: Heat shock factor protein 1 (Homo sapiens) (UniProt Q00613); experiment: ATG_HSE_CIS: Attagene CIS-FACTORIAL HepG2 Assay for human Heat Shock Transcription Factor 1 (HSE) (AID 2282953); conditions: HepG2 HSE cis-reporter, Attagene RNA transcription; actives raise or lower the signal
Sequence of Heat shock factor protein 1 (Homo sapiens) (Q00613 whole entry, looked up): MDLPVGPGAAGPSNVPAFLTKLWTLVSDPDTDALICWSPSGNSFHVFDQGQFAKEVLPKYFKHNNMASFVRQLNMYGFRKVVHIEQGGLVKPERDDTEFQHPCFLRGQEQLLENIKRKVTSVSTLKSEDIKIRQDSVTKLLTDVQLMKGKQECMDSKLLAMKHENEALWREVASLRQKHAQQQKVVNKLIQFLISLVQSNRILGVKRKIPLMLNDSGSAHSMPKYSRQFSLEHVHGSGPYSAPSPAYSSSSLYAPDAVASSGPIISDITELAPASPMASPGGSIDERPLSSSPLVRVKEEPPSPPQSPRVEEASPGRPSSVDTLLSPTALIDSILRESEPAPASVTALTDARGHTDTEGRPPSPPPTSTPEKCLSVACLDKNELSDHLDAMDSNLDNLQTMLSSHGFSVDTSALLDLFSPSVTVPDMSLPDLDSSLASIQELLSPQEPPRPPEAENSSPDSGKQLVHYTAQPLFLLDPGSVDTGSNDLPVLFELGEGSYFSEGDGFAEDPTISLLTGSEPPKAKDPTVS
In short: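 Using HepG2 with transfected cis-driven reporter constructs, compound effects on endogenous factor activity are scored as reporter mRNA change at 24 h. Detection: RT-PCR, HpaI digestion, capillary electrophoresis; bidirectional fitting to DMSO.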

[17] = ATG_MRE_CIS: Attagene CIS-FACTORIAL HepG2 Assay for human Metal Responsive Element (MRE) (AID 2282954); conditions: HepG2 MRE cis-reporter transcription, Attagene multiplex; actives raise or lower the signal
In short: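 Transient MRTU transfection of HepG2 (FuGene 6); 24 h dosing; total RNA → oligo(dT) RT, PCR, 6-FAM primer extension, HpaI cut, CE. Bidirectional fit vs DMSO.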

[18] = ATG_PBREM_CIS: Attagene CIS-FACTORIAL HepG2 Assay for human Phenobarbital-responsive Enhancer Module (PBREM) (AID 2282955); conditions: HepG2 PBREM cis-reporter, Attagene multiplexed transcription; actives raise or lower the signal
In short: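 Transfected liver-derived HepG2 cells exposed 24 h; PBREM reporter transcript quantified via RT-PCR and capillary electrophoresis, with activity in either direction referenced to DMSO.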

[19] = target: Paired box protein Pax-6 (Homo sapiens) (UniProt P26367); experiment: ATG_Pax6_CIS: Attagene CIS-FACTORIAL HepG2 Assay for human Paired Box 6 (PAX6) (AID 2282956); conditions: HepG2 CIS-FACTORIAL PAX6 reporter transcription, RNA readout; actives raise or lower the signal
Sequence of Paired box protein Pax-6 (Homo sapiens) (P26367 whole entry, looked up): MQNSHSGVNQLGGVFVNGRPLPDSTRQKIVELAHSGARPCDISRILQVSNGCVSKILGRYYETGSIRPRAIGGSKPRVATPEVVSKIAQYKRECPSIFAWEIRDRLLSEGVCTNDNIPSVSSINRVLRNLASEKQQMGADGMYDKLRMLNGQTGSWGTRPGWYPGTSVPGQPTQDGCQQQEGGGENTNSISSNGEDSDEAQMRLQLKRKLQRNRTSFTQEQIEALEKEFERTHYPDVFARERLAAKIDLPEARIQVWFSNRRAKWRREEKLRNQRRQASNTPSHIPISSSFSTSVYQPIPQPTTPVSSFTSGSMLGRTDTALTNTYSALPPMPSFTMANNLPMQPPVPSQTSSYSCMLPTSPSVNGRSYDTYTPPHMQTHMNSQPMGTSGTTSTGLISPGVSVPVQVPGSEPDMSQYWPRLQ
In short: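 After twenty-four hours of chemical exposure, transfected HepG2 cells are harvested for RNA. Cis-promoter reporter transcripts are amplified, fluorescently labelled and sized by capillary electrophoresis, with gain and loss of signal scored against DMSO.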

Measured: AC50

Nn1cnnc1
active: [4] 39.5 µM
inactive: [1] | [2] | [3] | [5] | [6] | [7] | [8] | [9] | [10] | [11] | [12] | [13] | [14] | [15] | [16] | [17] | [18] | [19]

Clc1ccc(C(c2ccccc2Cl)C(Cl)(Cl)Cl)cc1 (stereo not drawn)
inactive: [1] | [2] | [3] | [5] | [6] | [7] | [8] | [9] | [10] | [11] | [12] | [13] | [14] | [15] | [16] | [17] | [18] | [19]
active: [4] 874 nM [middle of 4 runs] | [6] 135 µM | [11] 70.5 µM and 82.3 µM | [14] 18.4 µM | [16] 50.7 µM and 94.6 µM | [17] 70.5 µM and 36.9 µM | [19] 70.5 µM

ClC1=C(Cl)[C@]2(Cl)[C@@H]3[C@H]4C[C@H]([C@@H]5O[C@H]45)[C@@H]3[C@@]1(Cl)C2(Cl)Cl
active: [4] 0.279 µM
inactive: [1] | [2] | [3] | [5] | [6] | [7] | [8] | [9] | [10] | [11] | [12] | [13] | [14] | [15] | [16] | [17] | [19]

Sc1ccccc1
inactive: [1] | [2] | [3] | [5] | [6] | [7] | [8] | [9] | [10] | [11] | [12] | [13] | [14] | [15] | [16] | [17] | [18] | [19]
active: [4] 27.1 µM and 100 µM | [16] 160 µM

c1ccc(-c2ccccc2)cc1
inactive: [1] | [2] | [3] | [5] | [6] | [7] | [8] | [9] | [10] | [12] | [13] | [14] | [15] | [16] | [17] | [19]
active: [4] 81.8 µM | [11] 110 µM

Cc1cc(O)ccc1Cl
inactive: [1] | [2] | [3] | [5] | [6] | [7] | [8] | [9] | [10] | [11] | [12] | [13] | [14] | [15] | [16] | [17] | [19]
active: [4] 48.5 µM
